TDP1 cell noCPT = qHTS for Inhibitors of human tyrosyl-DNA phosphodiesterase 1 (TDP1): qHTS in cells in absence of CPT | Potency, µM (titrated, usually from 46.2 µM), for inactives: top-dose activity change, negative = growth inhibition, usual class: inhibitors | DT40 Tdp1-/- hTDP1 cells, no CPT, ATP luminescence, 48 h | AID 686978, 2013 | 420,000 tested, 15% active; also: potency is read from the fitted curve at half-maximal effect; % is scaled to controls: 0 for no effect and ±100 for the full control effect; nearly all actives have a fitted effect of over 55% in size
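Readout: luminescence from CellTiter-Glo after 30 min in the dark at RT. Cells: DT40 Tdp1-/- with stable hTDP1, 400/well. Exposure: compounds alone, ≥48 hr, 37 °C.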
TDP1 cell CPT = DT40-hTDP1 cell growth loss with CPT. chicken DT40 Tdp1-/-;hTDP1 cells + 20 nM CPT, ATP luminescence, 48 h. Potency, µM (highest dose often 46.2 µM), without a hit: top-dose activity change, negative = growth inhibition, most hits filed as inhibitors. 420,000 tested, 12% active. AID 686979; also: potency is read from the fitted curve at half-maximal effect; % is scaled to controls: 0 for no effect and ±100 for the full control effect; nearly all actives have a fitted effect of over 55% in size
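Chicken DT40 Tdp1-/- cells stably complemented with human TDP1 were seeded at 400 cells/well in medium containing 20 nM camptothecin, exposed to pin-transferred compounds, and grown at 37 °C for at least 48 hr. Viability was read as ATP luminescence.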
BCR signal inh = chronic active BCR signaling inhibition; ABC-DLBCL IkBa-CBG/CBR reporter, luminescence ratio, 4 h; 340,000 tested, 0.05% active; Potency, µM (top dose mostly 46.1 µM), without a hit: at the highest dose activity change, negative = inhibition, hits mostly inhibitors; AID 493014; active = well fitted inhibition curve with a large enough effect in the signal ratio, with a control signal flat, not every such curve was filed as active; inconclusive = small, poorly fitted or top-dose-only effect, or effect the other way, or a change in a side signal; the % refers to the signal ratio;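 also: potency is read from the fitted curve at half-maximal effect; plate controls were basal doxycycline-induced cells for no effect and cells given 10 µM MG132 for full effect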
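Doxycycline induced both beetle luciferases in TMD8 lymphoma cells; IKK-driven degradation limits the IkappaBalpha-fused green signal, while red luminescence normalises for cell number and nonspecific effects. Compounds tested up to 46 uM, 4 hrs.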
MCF10A rereplic = DNA re-replication induction in MCF 10a cells | MCF 10A DNA re-replication, Hoechst nuclear intensity, 48 h | Potency, µM (doses to about 46.1 µM), inactives show top-dose activity, positive = re-replication, most hits filed as activators | 350,000 tested, 2.9% active; also: potency is read from the fitted curve at half-maximal effect; % of control where 0% means no effect; nearly all actives have a fitted effect of over 50% in size
SW480 rerep = DNA re-replication induction in SW480 cells | Potency, µM (top dose mostly 46.1 µM), for the others: at the highest dose re-replication activation, usual class: activators | 340,000 tested, 1.8% active | SW480 DNA re-replication, Hoechst DNA content imaging, 48 h; also: potency is read from the fitted curve at half-maximal effect; % of control where 0% means no effect; nearly all actives have a fitted effect of over 55% in size
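First, 250 cells per well were seeded. Next, compound or vehicle (23 nL) was pinned in, plates sat 48 hr at 37 C. Finally Hoechst was added for 40 min before fluorescence scanning.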
IL-1B inflam inh = blocks inflammasome-driven IL-1 beta release; THP-1 LPS/ATP IL-1B secretion, AlphaLISA, 16 h; hits give low values; activity change, % at 57.5 µM; 360,000 tested, 4.7% active; AID 743279; in the data active = activity change below about -50%; inconclusive = mostly about -30% to -49%; also: % is scaled to controls: 0 for no effect and ±100 for the full control effect
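Secreted IL-1B measured by AlphaLISA bead assay after 16 h compound exposure of THP-1 cells; compounds (final up to 57.5 uM) added 1 h before LPS (250 ng/mL) and ATP (1.25 mM) stimulation; lower signal means less secretion.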
Starred values were filed as active, the others as inactive; [ ] = remark or other dose. Sampled rows, rich in hits. Any-hit rate of the full collection: about 19%. Unless noted, calls follow the shape of the dose curve; as a rule, active = well fitted curve in the direction sought with a large enough effect; inconclusive = small, poorly fitted or top-dose-only effect, or another doubt; inactive = no such curve, though single readings can be large; an effect the other way counts as inactive or inconclusive.

How did C=C1CCC[C@]2(C)C[C@H]3OC(=O)C(CNCC(C)C)[C@H]3CC12 (some centres undefined) do in these assays?
TDP1 cell noCPT: 16.4µM*; TDP1 cell CPT: inconclusive; BCR signal inh: inconclusive; MCF10A rereplic: -10.5%; SW480 rerep: inconclusive; IL-1B inflam inh: -69.1*

What do the screens show for `O=[N+]([O-])c1ccc2c(c1)nc(CO)n2Cc1ccccc1`?
TDP1 cell noCPT: -13.2%; TDP1 cell CPT: inconclusive; BCR signal inh: 12.8%; MCF10A rereplic: 7.2%; SW480 rerep: 22.5%; IL-1B inflam inh: 19.5

Results for CC1CCCCN1CCNC(=O)C1CCCN(c2ncnc3c2nc2n3CCCCC2)C1 (centres undefined) ?
TDP1 cell noCPT: -27.4%; TDP1 cell CPT: 16.3%; BCR signal inh: -8.2%; MCF10A rereplic: 2.9%; SW480 rerep: -19.2%; IL-1B inflam inh: 5.1

What do the screens show for `COc1ccc(-c2cnc3c(NC=O)cc(-c4ccccc4)cn23)cc1OC`?
TDP1 cell noCPT: 0.92µM*; TDP1 cell CPT: 0.92µM*; IL-1B inflam inh: -13.5

How did CCN(CC)C(=O)Cn1nc(-c2ccc(Cl)cc2)c2ccccc2c1=O do in these assays?
TDP1 cell noCPT: -26.5%; TDP1 cell CPT: -24.9%; BCR signal inh: inconclusive; MCF10A rereplic: 10.1%; SW480 rerep: -4.4%; IL-1B inflam inh: -19.3

Results for Cc1ccccc1CCNC(=O)c1cc2cc(S(=O)(=O)N3CCCCC3)ccc2n1C ?
TDP1 cell noCPT: 18.4µM*; TDP1 cell CPT: 10.3µM*

What do the screens show for `COc1ccc(C)cc1NS(=O)(=O)c1ccc2c(c1)N(C)CCO2`?
TDP1 cell noCPT: 14.6µM*; TDP1 cell CPT: inconclusive; BCR signal inh: -7.9%; MCF10A rereplic: -0.7%; SW480 rerep: -6.4%; IL-1B inflam inh: 20.0

Results for COc1ccccc1NS(=O)(=O)c1ccc(C(=O)NCC(c2cccs2)N2CCOCC2)cc1 (centres undefined) ?
TDP1 cell noCPT: inconclusive; TDP1 cell CPT: inconclusive; BCR signal inh: 1.2%; MCF10A rereplic: -1.3%; SW480 rerep: -12.4%; IL-1B inflam inh: 6.7

What do the screens show for `COc1cc(/C=C2\SC(=O)N(c3cccc(Cl)c3)C2=O)cc([N+](=O)[O-])c1O`?
TDP1 cell noCPT: -18.2%; TDP1 cell CPT: 2.7%; BCR signal inh: 12.1%; MCF10A rereplic: -5.9%; SW480 rerep: -34.6%; IL-1B inflam inh: 0.0

Results for CCC(=O)N1CCN(c2ccc(NC(=O)COc3ccccc3[N+](=O)[O-])cc2)CC1 ?
TDP1 cell noCPT: 10.3µM*; TDP1 cell CPT: 14.6µM*; BCR signal inh: -12.2%; MCF10A rereplic: 0.1%; SW480 rerep: -7.7%; IL-1B inflam inh: inconclusive

Results for CCN(CC)CCNC(=O)c1ccc(NC(=O)c2cccc(-n3cnnn3)c2)cc1 ?
TDP1 cell noCPT: 0.7%; TDP1 cell CPT: 8.2%; BCR signal inh: 5.1%; MCF10A rereplic: -3.8%; SW480 rerep: -2.8%; IL-1B inflam inh: -6.8

What do the screens show for `CCOc1ccc(CN(C)C(=O)CNC(=O)Cc2cccc3ccccc23)cc1`?
TDP1 cell noCPT: 23.1µM*; TDP1 cell CPT: inconclusive; BCR signal inh: 0.4%; MCF10A rereplic: 1.6%; SW480 rerep: 25.5%; IL-1B inflam inh: -3.7

What do the screens show for `CCN(CC)CCCNC(=O)/C(=C\c1cccn1C)NC(=O)c1cccs1`?
TDP1 cell noCPT: -3.5%; TDP1 cell CPT: 1.6%; BCR signal inh: -1.1%; MCF10A rereplic: 6.5%; SW480 rerep: 6.3%; IL-1B inflam inh: -9.7

How did COc1cc(C(C)=O)ccc1OCC(O)CN1CCN(c2ccccn2)CC1 (centres undefined) do in these assays?
TDP1 cell noCPT: -2.8%; TDP1 cell CPT: inconclusive; BCR signal inh: 0.4%; MCF10A rereplic: 12.3%; SW480 rerep: -0.5%; IL-1B inflam inh: -56.3*

Results for CN(Cc1ccccc1)S(=O)(=O)c1ccc(NC(=S)NC(=O)C2CCCCC2)cc1 ?
TDP1 cell noCPT: 14.6µM*; TDP1 cell CPT: 11.6µM*; BCR signal inh: 0.7%; MCF10A rereplic: 23.1µM*; SW480 rerep: inconclusive; IL-1B inflam inh: 36.6

How did CC(=O)Nc1ccc2nc(NS(=O)(=O)c3ccc(C)cc3)sc2c1 do in these assays?
TDP1 cell noCPT: -1.5%; TDP1 cell CPT: 4.4%; BCR signal inh: -0.2%; MCF10A rereplic: -0.1%; SW480 rerep: -0.5%; IL-1B inflam inh: -4.6

What do the screens show for `c1ccc2c(c1)CCN(Cc1nnnn1Cc1ccc3c(c1)OCO3)C2`?
TDP1 cell noCPT: -13.7%; TDP1 cell CPT: 0.1%; BCR signal inh: -5.9%; MCF10A rereplic: 4.2%; SW480 rerep: -2.2%; IL-1B inflam inh: -1.1

What do the screens show for `CCOC(=O)[C@]12CCC=C1N(CCC1=CCCCC1)C(=O)[C@H](CC(=O)N1CCCCC1)C2`?
TDP1 cell noCPT: 13µM*; TDP1 cell CPT: 18.4µM*; IL-1B inflam inh: 22.4

Results for O=C(CNC(=O)c1ccc(Br)o1)NCc1ccccc1Cl ?
TDP1 cell noCPT: -2.9%; TDP1 cell CPT: 11.5%; BCR signal inh: 0.2%; MCF10A rereplic: -12.6%; SW480 rerep: -15.8%; IL-1B inflam inh: inactive

How did Cc1ccc(C)c(N2CCN(C(=O)c3cc4c(=O)n(Cc5cccnc5)ccc4nc3C)CC2)c1 do in these assays?
TDP1 cell noCPT: inconclusive; TDP1 cell CPT: 23.1µM*

How did N#C[C@H](Cc1ccc(O)cc1)c1ccc(O)cc1 do in these assays?
TDP1 cell noCPT: inconclusive; TDP1 cell CPT: -11.6%

What do the screens show for `CCCCn1c(N)c(N(CC(C)C)C(=O)c2cc(S(=O)(=O)N3CCCCC3)ccc2C)c(=O)[nH]c1=O`?
TDP1 cell noCPT: -22.0%; TDP1 cell CPT: 3.6%; BCR signal inh: 1.3%; MCF10A rereplic: 7.3%; SW480 rerep: -94.3%; IL-1B inflam inh: 17.4

What do the screens show for `COc1ccc(-c2nc3ncccn3c2Nc2ccccc2)cc1`?
TDP1 cell noCPT: inconclusive; TDP1 cell CPT: -1.9%; BCR signal inh: 4.6%; MCF10A rereplic: -1.9%; SW480 rerep: inconclusive; IL-1B inflam inh: -21.2

How did COc1ccccc1NC(=O)C[n+]1ccccc1C do in these assays?
TDP1 cell noCPT: 5.4%; TDP1 cell CPT: 20.0%; BCR signal inh: -1.8%; MCF10A rereplic: 1.5%; SW480 rerep: -6.3%; IL-1B inflam inh: 6.5

Results for C[C@@H](NC(=O)c1nc[nH]c1C(=O)NCCCCCNC(=O)OC(C)(C)C)c1ccccc1 ?
TDP1 cell noCPT: inconclusive; TDP1 cell CPT: 25.9µM*; BCR signal inh: -5.7%; MCF10A rereplic: -8.9%; SW480 rerep: -0.6%; IL-1B inflam inh: 6.8

How did Cc1c(Cl)cccc1NC(=O)Nc1ccccc1C(N)=O do in these assays?
TDP1 cell noCPT: 6.51µM*; TDP1 cell CPT: 4.11µM*; BCR signal inh: -2.3%; MCF10A rereplic: 19.5%; SW480 rerep: inconclusive; IL-1B inflam inh: -6.5
